The values below come from ChEMBL document CHEMBL4888484, “Replenishing the malaria drug discovery pipeline: Screening and hit evaluation of the MMV Hit Generation Library 1 (HGL1) against asexual blood stage Plasmodium falciparum ,using a nano luciferase reporter read-out” (2022).

Molecules are shown by their SMILES. In all, about 150,000 compounds went through this assay and about 540 (0.36%) showed an effect of 50% or more. This is one part of a sample in which strong results are shown more often than they occur.

The test system of this assay is Plasmodium falciparum. In words: Primary screen in NF54 nanoGlo assay, in single point, at 2uM, 72h; a lower Z score goes with more inhibition. The class given is functional, Erythrocyte. To be noted: timepoint 72 hour.
A word on the % Inhibition: it is the change of the read-out against control, counted positive when it falls. For `Nc1nc(N2CCN(c3ccc(F)c(Cl)c3)CC2)cc([C@H]2C[C@@H](N)C2)n1`, the “% Inhibition” value is 49% and the Z score came out at -3.16.
With `Nc1ccc(F)cc1NC(=O)c1coc(-c2ccccc2)n1`, the “% Inhibition” value is -10% and the Z score is reported as 1.7.
In the case of `Cn1n[n+](CC(=O)Nc2ccccc2Cl)c2ccccc21`, the “% Inhibition” value was 41% and the Z score turned out to be -0.29.
With `CCOC1CC(NC(C)C(=O)N(C)Cc2cccc(F)c2)C12CCCC2` (stereo not given), the “% Inhibition” value is on record as 4% and the Z score is on record as -0.62.
For `O=C1CCN(Cc2cc3cc4c(cc3nc2-c2ccc(Cl)cc2)OCO4)CCN1`, the “% Inhibition” value is recorded as 2% and the Z score is listed as -0.18.
Take `FC(F)(F)c1cccc(-c2cc(-c3csc(-c4ccccc4)n3)on2)c1`: the “% Inhibition” value is 1% and the Z score is -0.12.
Consider `CCn1c(CN2CCCC2)nc2cc(S(=O)(=O)N3CCCCC3)ccc21`, for which the “% Inhibition” value was -46% and the Z score was 5.44.
Turning to `CCCN(CC(=O)N(Cc1ccco1)C[C@H]1CCCO1)C(=O)c1ccc(C)cc1`, the “% Inhibition” value was -8% and the Z score is on record as 1.14.
The like results for `Cc1noc(CCCC(=O)N2CCN(C3CCCC3O)CC2)n1` (stereo not given) were, in that order, -26% and 3.
Take `CC(C)(C)CCCC(=O)NCCn1cnnc1C1CC1`: the “% Inhibition” value is given as -7% and the Z score was found to be 1.32.
`COc1ccccc1-n1nc(C)c(Cc2ccccc2)c1O`: the “% Inhibition” value is listed as 31% and the Z score was -3.49.
Regarding `COc1nccnc1NCC1(N(C)C)CCCCC1`, the “% Inhibition” value is reported as 2% and the Z score came out at -0.41.
The like results for `COc1ccc(-c2cncc(CN3CCCC3)c2)cc1OC` were, in that order, -9% and 1.71.
Turning to `OCc1cc(CN[C@H]2CCCNc3ccccc32)ccc1F`, the “% Inhibition” value is recorded as 4% and the Z score was found to be -0.52.
Regarding `Cc1cc(C)c(C(=O)NCC#C[C@@H]2CCCCO2)c(C)n1`, the “% Inhibition” value is -23% and the Z score is listed as 2.49.
With `N#C[C@@]1(c2ccccc2OCc2ccccc2)CCC(=O)N1Cc1ccccc1`, the “% Inhibition” value was -10% and the Z score is reported as 1.37.
As to `O=C(Nc1[nH]c(=O)ncc1F)c1coc(-c2ccccc2)n1`, the “% Inhibition” value is listed as 80% and the Z score is listed as -14.59.
Turning to `COc1ccc(Nc2nc(COC(=O)Cn3cnc4c3c(=O)n(C)c(=O)n4C)cs2)cc1`, the “% Inhibition” value was -6% and the Z score came out at 0.88.
`Cc1cc(NCc2csc(N(C)C)n2)nc(Nc2cccc(O)c2)n1`: the “% Inhibition” value is given as -3% and the Z score came to 0.61.
Consider `COc1cc2cc(NC(C)=N)nc(C)c2cc1OC`, for which the “% Inhibition” value is recorded as 15% and the Z score was -1.95.
In the case of `CNC(=O)[C@@H]1C[C@H](NCc2ccccc2F)CN1CC(c1ccccc1)c1ccccc1`, the “% Inhibition” value is given as 9% and the Z score is -1.28.
Regarding `CC(C)CNC(=O)CS(=O)(=O)Cc1ccccc1`, the “% Inhibition” value is reported as -6% and the Z score turned out to be 1.18.
With `COc1ccc(-c2nccn3cc(C(=O)N4CCCC4)nc23)cc1`, the “% Inhibition” value was 26% and the Z score is reported as -2.95.
With `C[C@@H](NCCCn1ccnc1)c1ccc(Cl)cc1`, the “% Inhibition” value is given as -4% and the Z score came to 0.5.
The like results for `OCCOc1cncc(N2CCOC3(CCCCCC3)C2)n1` were, in that order, 8% and -0.67.
For `COc1ccc2c(c1)C(=O)N(Cc1ccccc1)C(=O)C2(C)C`, the “% Inhibition” value is recorded as -10% and the Z score turned out to be 1.06.
`COc1ccc(CC(=O)Nc2cc(C)n(-c3cccc(Cl)c3)n2)cc1`: the “% Inhibition” value is listed as 80% and the Z score is on record as -8.55.
Turning to `COc1ccnc(CN2CCC[C@H](C(=O)c3cc(C)c(OC)c(C)c3)C2)c1OC`, the “% Inhibition” value is listed as 8% and the Z score came to -1.25.
In the case of `Cc1ccc(N2C(=O)C3C4C=CC(C4=C4CCCCC4)C3C2=O)cc1Cl` (stereo not given), the “% Inhibition” value is reported as -11% and the Z score is 1.34.
The like results for `O=C(Cn1cc(-c2ccccc2)ncc1=O)NC[C@@H]1CCCN2CCCC[C@H]12` were, in that order, -8% and 0.97.
Turning to `COc1cc(C=C(C(=O)Nc2ccccc2F)C(=O)Nc2ccccc2F)ccc1OCC(=O)Nc1cccc(C(F)(F)F)c1`, the “% Inhibition” value was found to be 80% and the Z score is 1.63.
Turning to `COc1nccc2c(NCc3cn(C(C)(C)C)nn3)cccc12`, the “% Inhibition” value is listed as 5% and the Z score is reported as -1.
With `Cc1ncsc1Cn1ccn2nc(C(F)(F)F)cc2c1=O`, the “% Inhibition” value is listed as 15% and the Z score is listed as -1.93.
Take `O=C(Nc1c(S(=O)(=O)c2ccccc2)c2nc3ccccc3nc2n1CCc1ccccc1)c1ccc(Cl)cc1`: the “% Inhibition” value is on record as 101% and the Z score is listed as -8.88.
For the compound `COc1cccc(S(=O)(=O)N2CCC(OCCOc3ccccc3)CC2)c1`, the “% Inhibition” value came out at 53% and the Z score is -0.06.
In the case of `O=C1N(CC2CCCCC2)CCC[C@@]1(O)CN1CCOCC1`, the “% Inhibition” value worked out at -7% and the Z score is on record as 1.35.
The like results for `O=C(NCc1cccnc1)c1coc(CN(Cc2ccccc2)Cc2ccccc2C(F)(F)F)n1` were, in that order, 0% and 0.02.
For `COc1ccc(CN2C(=O)Cc3ccccc3[C@@H](C(=O)O)[C@@H]2c2ccccc2)c(OC)c1`, the “% Inhibition” value is reported as 0% and the Z score worked out at -0.05.
With `CC(COC1CCOC1)NC(=O)C1CCC(=O)C(C)C1` (stereo not given), the “% Inhibition” value was -1% and the Z score stood at 0.21.
Turning to `Cc1cc(C(=O)NCc2ccncc2)c(=O)n(C)c1C`, the “% Inhibition” value was -11% and the Z score was determined as 1.52.
The like results for `CN(C)c1nc(N)cc(-c2ccc(-n3cccn3)cc2)n1` were, in that order, -1% and 0.21.
As for `CNc1nc(NCc2ccccc2)nc2ccccc12`, the “% Inhibition” value stood at 81% and the Z score is -8.4.
In the case of `CN(CC1(CO)CCCC1)C(=O)CN1CCCCC1`, the “% Inhibition” value is listed as -8% and the Z score is recorded as 1.48.
The like results for `Cc1nn(C)c(Cl)c1CNCc1ccc(N2CCCC2=O)cc1` were, in that order, -5% and 0.6.
In the case of `CN(C)CC(O)COc1ccc(S(=O)(=O)c2ccc(OCC(O)CN(C)C)c(Cl)c2)cc1Cl` (stereo not given), the “% Inhibition” value is given as 54% and the Z score is -6.62.
With `Cc1ccccc1Cc1c(C)[nH]c2[nH]n(-c3ccccc3)c(=O)c2c1=O`, the “% Inhibition” value is 10% and the Z score came out at -1.18.
With `CCOc1cc(CNc2cccc3ccccc23)cc(Br)c1OCC(=O)NC(C)(C)C`, the “% Inhibition” value was found to be 56% and the Z score is on record as -9.96.
For the compound `COc1ccc(F)cc1S(=O)(=O)N1CCc2ncncc2C1`, the “% Inhibition” value turned out to be -3% and the Z score is given as 0.62.
Consider `COc1ccc(Cn2c(C)c(C3=CCN(S(=O)(=O)c4cc(C)c(C)cc4C)CC3)c3ccccc32)cc1`, for which the “% Inhibition” value was 0% and the Z score is given as 0.05.
For `CN1C(=O)[C@@H]2CCCCN2c2ccc(C(=O)N3CCN(C(=O)c4ccco4)CC3)cc21`, the “% Inhibition” value is reported as 1% and the Z score is given as -0.14.
Turning to `CC(NCC(O)Cn1c(-c2ccccc2)c(-c2ccccc2)c2ccc3ccccc3c21)c1ccccc1` (stereo not given), the “% Inhibition” value came to 88% and the Z score is on record as -10.69.
The like results for `CCOC1CC(N(C)S(=O)(=O)c2cnc(C)s2)C12CCC2` (stereo not given) were, in that order, -5% and 0.63.
With `CCOC(=O)c1cn(CCc2c[nH]cn2)cc(Oc2ccccc2)c1=O`, the “% Inhibition” value is 0% and the Z score is -0.09.
As to `Cc1ccc(Nc2nc(N)nc(Cn3cnc(C)c3C)n2)cc1`, the “% Inhibition” value was -3% and the Z score was 0.51.
As for `CN1CCC(N(CCc2ccccc2)C(=O)c2cccc3cnccc23)CC1`, the “% Inhibition” value is reported as -4% and the Z score stood at 0.65.
Consider `CC1CC(C)CN(C(=O)c2ccc3c(=O)n4c(nc3c2)CCCC4)C1` (stereo not given), for which the “% Inhibition” value is recorded as -3% and the Z score was found to be 0.52.
With `FC(F)(F)c1ccc(-c2nc(Cn3ccnn3)co2)cc1`, the “% Inhibition” value was 89% and the Z score is on record as -0.03.
For `O=C1NCCCOc2cccc(c2)[C@H]2c3ccc(cc3CCN2C(=O)CCN2CCOCC2)Oc2ccc(O)c1c2`, the “% Inhibition” value is given as 39% and the Z score is on record as -8.79.
The like results for `N#Cc1cccc(S(=O)(=O)N2CCCCCCC2)c1` were, in that order, 4% and -0.83.
Regarding `COCCN1C(=O)[C@@H]2C(Cc3ccc(O)cc3)NC3(C(=O)Nc4c(C)cc(C)cc43)[C@@H]2C1=O` (stereo not given in full), the “% Inhibition” value is reported as -3% and the Z score is recorded as 0.41.
For the compound `CC(C)c1nccn1CCC(=O)Nc1ncn(C2CCCCC2)n1`, the “% Inhibition” value was found to be 50% and the Z score is 1.4.
Consider `CC(=O)Nc1ccc(-c2nc(-c3cccnn3)no2)c(C)c1`, for which the “% Inhibition” value is given as -22% and the Z score is reported as 2.61.
As to `Cc1cccc(CN2C[C@@H](O)C[C@H]2c2nnc3n2CCN(C(=O)C(C)C)C3)c1`, the “% Inhibition” value turned out to be 4% and the Z score is reported as -0.68.
The like results for `CCN(CC(=O)N1CCCNC(=O)[C@@H]1C)c1ccccc1` were, in that order, -10% and 1.27.
As to `O=C(NCc1ccccc1)c1[nH]cnc1C(=O)N1CCCCC1`, the “% Inhibition” value was found to be 11% and the Z score is reported as -1.23.
